TDP-43 yeast inh = TDP-43 toxicity inhibition in yeast; TDP-43 expressing yeast growth rescue, BacTiter-Glo, 24 h; Potency, µM (series often up to 46.1 µM), for inactives: at the highest dose growth rescue (activation), most hits filed as activators; hit rate 1.8% among 410,000; further: % of control where 0% means no effect; nearly all actives have a fitted effect of over 50% in size
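Luminescence from BacTiter-Glo reports growth of TDP-43-expressing yeast after 24 hr at 30 deg C with compound. Cells were raffinose-pregrown to mid-log, then seeded in galactose medium at OD600=0.02.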
Mito fusion yeast = inhibitors of mitochondrial division or activators of mitochondrial fusion; S. cerevisiae fusion-defective mutant growth rescue, CellTiterGlo 48 h; Potency, µM (highest dose often 46.1 µM), without a hit: at the highest dose growth rescue (activation), most hits filed as activators; hit rate 0.23% among 320,000; AID 485298; further: % of control where 0% means no effect; nearly all actives have a fitted effect of over 45% in size
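Yeast fusion mutant, YPEG (non-fermentable carbon), compound, 48 h at 37C non-permissive; CellTiterGlo added, 10 min RT, luminescence read. Rescued growth = division inhibition.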
aSyn rescue = inhibitors of alpha-synuclein toxicity in yeast | Yeast expressing alpha-synuclein, growth rescue, BacTiter-Glo, 24 h | Potency, µM (highest dose often 46.1 µM), inactives show top-dose growth rescue (activation), most hits filed as activators | hit rate 0.14% among 370,000 | AID 652106; further: % of control where 0% means no effect; nearly all actives have a fitted effect of over 65% in size
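Galactose-induced alpha-syn yeast (OD600=0.02, raffinose-pregrown) + pinned cpd, 24 hr, 30 deg C; growth by BacTiter-Glo luminescence. Growth restoration scores as activation.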
Abeta rescue = compounds reversing amyloid beta toxicity in yeast | AID 1347071 | yeast expressing A-beta42, growth rescue, OD600, 48 h; response scale: 0% DMSO, 100% iron-clioquinol control | Potency, µM (highest dose often 46.1 µM), hits mostly activators | hit rate 0.063% among 410,000; further: nearly all actives have a fitted effect of over 55% in size
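Yeast A-beta toxicity model in growth medium with pinned compounds, 48 h at 30 C; growth read as absorbance at 600 nm. Normalized to FeCl3/clioquinol equimolar mix (positive) and DMSO (negative).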
FUS yeast rescue = suppressors of FUS proteinopathy in yeast; S. cerevisiae FUS-expressing, growth rescue, OD600, 24 h; Potency, µM (series often up to 76.6 µM), most hits filed as activators; hit rate 0.24% among 390,000; AID 1347120;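 further: plate controls were DMSO vehicle for no effect and reference control for full effect; nearly all actives have a fitted effect of over 55% in size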
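FUS-expressing yeast, raffinose-pregrown, induced in 2% galactose minimal medium at OD 0.005; compounds in a dilution series, 24hr at 30C. Growth restoration read as absorbance at 600 nm. CP55940 positive control, DMSO negative.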
* = called active by the depositor; i = inactive; ? = inconclusive; / = not tested or not shown; [ ] = dose if it differs, or a comment. An excerpt weighted towards active compounds, which were near 2.2% of everything screened. The call rests on the fitted dose curve; in most records, active means well fitted curve in the direction sought with a large enough effect; inconclusive means small, poorly fitted or top-dose-only effect, or another doubt; inactive means no such curve, though single readings can be large; an effect the other way counts as inactive or inconclusive. Potency means the concentration at half of the fitted maximal effect.

SMILES	TDP-43 yeast inh	Mito fusion yeast	aSyn rescue	Abeta rescue	FUS yeast rescue
CC(C)CC(=O)Nc1ccccc1OCc1cc(=O)n2ccccc2n1	23.5%	/	/	i	i
O=C(COC(=O)/C=C/c1ccco1)NCCc1ccccc1	15.8µM*	5.9%	3.3%	i	i
COc1ccccc1CNS(=O)(=O)c1ccc(Br)s1	12.6µM*	-1.3%	9.9%	i	i
CCn1nc(C)c2c(-c3ccccc3)cc(=O)n(C(C)C(=O)NCCc3ccc(OC)c(OC)c3)c21 (stereo not given)	15.8µM*	/	/	i	i
COc1cccc(C(O)c2nc(-c3cccc(C(F)(F)F)c3)cs2)c1 (stereo not given)	22.4µM*	/	3.0%	i	i
C/C(=N\Nc1cc(C)nc(-c2ccccc2O)n1)c1ccccc1O	11.2µM*	5.6%	-9.0%	i	i
Cc1ccc(CNc2ncnc3c2cnn3-c2ccccc2)cc1	20.5%	3.7%	/	i	i
Cc1ccc2ccc(C(Nc3ccccc3)c3ccc(Cl)cc3)c(O)c2n1 (stereo not given)	5.62µM*	/	?	15.8µM*	i
O=S1(=O)c2ccccc2N(Cc2ccc(Cl)cc2F)c2ccccc21	?	/	/	i	i
COc1ccc2[nH]c3c(=O)n(CCCCC(=O)N4CCCC4)c(=S)[nH]c3c2c1	-13.5%	1.5%	0.4%	i	39.8µM*
CCOC(=O)[C@]12CCCC3=C1N(CCC3)C(=O)[C@@H](CC(=O)N1CCN(C(=O)c3ccco3)CC1)C2	/	/	/	/	i
O=C(O)c1cc2ccccc2c2cc(Br)ccc12	-4.0%	11.2µM*	15.1%	i	i
Cc1cc(NC(=O)c2ccccc2Cl)no1	2.4%	0.6%	-1.7%	i	i
O=C(O)c1cccnc1C(=O)N1CCc2c([nH]c3ccccc23)C1C(F)(F)F (stereo not given)	-7.4%	-2.1%	-1.1%	i	i
CCc1ccc(NC(=O)c2cc(C)nn2-c2ccccc2)cc1	15.8µM*	-18.4%	-0.7%	i	i
C=C1C=C(C(F)F)n2ncc(C(=O)N3CCc4ccccc4C3)c2N1	/	/	-1.7%	/	/
COc1ccc(CNC2CCC23CCC(C)CC3)cc1OC (stereo not given)	/	/	/	/	i
COc1ccc(C(=O)N2CCN(c3cccc(Cl)c3)CC2)cc1	?	11.9%	5.6%	i	/
CCCCc1ccc(NC(=O)CC(C)C)cc1	11.2µM*	7.0%	-0.3%	i	i
CCCCC(c1nnnn1CC1CCCO1)N1CCN(c2cc(Cl)ccc2C)CC1 (stereo not given)	17.8µM*	1.3%	-13.7%	i	/
Cc1cc(-c2csc(N)n2)c(C)n1C	-3.2%	-1.2%	-7.9%	i	i
Nc1cc2c(cc1Cl)-c1ccccc1C2	12.6µM*	/	15.7%	i	/
CCOc1ccccc1NC(=O)c1cnccn1	11.2µM*	2.9%	-9.0%	i	i
COc1ccccc1N1CCN(C(=O)c2ccc(-c3nc4ccccc4s3)o2)CC1	22.4µM*	18.1%	0.8%[1.84 µM]	i	?
COc1cc(NC(=O)COc2cc(O)c3c(c2)OC(C)(C)CC3=O)cc(OC)c1	?	-0.6%	7.4%	i	?
SMILES	TDP-43 yeast inh	Mito fusion yeast	aSyn rescue	Abeta rescue	FUS yeast rescue
CCNC(=S)N/N=C(\C)c1ccc(Cl)s1	?	-13.8%	-0.3%	i	/
Cc1cccc(-n2nnc(C(=O)NCc3ccc4c(c3)OCO4)c2N)c1	17.8µM*	7.5%	9.8%	i	i
CCc1ccc(C2C(C(=O)Nc3ccccc3OC)=C(C)Nc3c(C(=O)Nc4ccc(C)cc4)cnn32)cc1 (stereo not given)	0.0%	/	/	i	i
CC(=O)c1ccc(NC(=O)c2nc(-c3ccccc3)n(-c3ccccc3Cl)n2)cc1	14.1µM*	/	/	i	?
CC(=O)Nc1ccc(S(=O)(=O)N(C)CC(=O)N/N=C/c2ccncc2)cc1	-1.3%	22.4µM*	1.3%	i	i
CCN(c1ccccc1C)S(=O)(=O)c1nnc(NC(=O)c2ccccc2C)s1	9.4%	/	/	i	i

High-throughput results (PubChem BioAssay)
